An excerpt weighted towards active compounds, which were near 12% of everything screened.
HP1b binding inh – HP1-beta chromodomain-methylated histone interaction inhibition; Potency, µM (doses to about 114 µM), inactives show at the highest dose activity change, negative = inhibition, most hits filed as inhibitors; AlphaScreen HP1-beta / biotin-H3K9me3 peptide binding; hit rate 0.56% among 390,000; also: nearly all actives have a fitted effect of over 70% in size
Target sequence (P83916 whole entry, looked up): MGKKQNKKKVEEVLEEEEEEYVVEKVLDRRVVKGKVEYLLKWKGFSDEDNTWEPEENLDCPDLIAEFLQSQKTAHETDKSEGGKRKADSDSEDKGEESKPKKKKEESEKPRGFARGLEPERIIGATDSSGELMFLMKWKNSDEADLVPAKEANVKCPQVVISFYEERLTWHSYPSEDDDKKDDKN
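HP1-beta protein (50 nM final) preincubated 30 min at room temperature with biotinylated H3(1-18)K9me3 peptide (50 nM) in PBS pH 7.4, 0.01% Tween-20, then compound added for 30 min. AlphaScreen streptavidin donor/nickel chelate acceptor beads (10 ug/mL final), 30 min dark, luminescence read.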
G9a block – inhibitors of human histone lysine methyltransferase G9a; Potency, µM (titrated, usually from 102 µM), for the others: at the top dose activity, negative = inhibition, most hits filed as inhibitors; hit rate 8.8% among 350,000; G9a H3K9 monomethylation, AlphaScreen, 2 h; also: % is scaled to controls: 0 for no effect and ±100 for the full control effect; nearly all actives have a fitted effect of over 75% in size
Target sequence (Q96KQ7 913-1193 limits assumed): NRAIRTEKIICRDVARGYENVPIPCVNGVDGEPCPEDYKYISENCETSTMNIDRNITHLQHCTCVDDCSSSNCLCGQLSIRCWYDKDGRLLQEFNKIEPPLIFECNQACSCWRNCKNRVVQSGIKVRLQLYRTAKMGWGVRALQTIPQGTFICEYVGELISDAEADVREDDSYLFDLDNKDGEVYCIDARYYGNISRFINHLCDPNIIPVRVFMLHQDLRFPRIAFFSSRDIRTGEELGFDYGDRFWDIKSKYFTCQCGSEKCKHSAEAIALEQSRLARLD
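Enzyme 20 nM + cpd, 15 min RT; add b-H3K9 pep 500 nM / SAM 20 uM; 2 h RT; anti-H3K9me1 Ab 0.5 ug/mL + SA donor / anti-rabbit acceptor beads 20 ug/mL each, 10 min; AlphaScreen read.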
JMJD2A Tudor inh – JMJD2A Tudor domain (human) inhibition; Potency, µM (highest dose often 114 µM), for inactives: top-dose activity change, negative = inhibition, most hits filed as inhibitors; hit rate 4.4% among 390,000; AID 504339; AlphaScreen JMJD2A-Tudor / H3K4me3 peptide binding; also: % is scaled to controls: 0 for no effect and ±100 for the full control effect; nearly all actives have a fitted effect of over 50% in size
Sfp inh – Sfp phosphopantetheinyl transferase inhibition | Biochemical Sfp PPTase activity, qHTS | hit rate 3.5% among 310,000 | Q9F4F7 | Potency, µM, without a hit: largest response in the series, negative = inhibition, actives largely listed as inhibitors;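 also: the enzyme is Sfp with the accession as filed and its product quenches rhodamine fluorescence; 0% = enzyme reaction without inhibitor and -100% = no enzyme wells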
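Sfp 15 nM + cpd, 15 min RT; start w/ rhodamine-CoA 5 uM, BHQ-2-YbbR 12.5 uM (final); 50 mM Hepes pH 7.6, 10 mM MgCl2, 0.01% NP-40, 0.01% BSA; read 525/598 nm at 0 and 30 min.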
L3MBTL1 block – L3MBTL1 (human) inhibition | Q9Y468 | AlphaScreen L3MBTL1–H3K9me1 peptide binding | Potency, µM (top dose mostly 57.1 µM), without a hit: top-dose activity, negative = inhibition, usual class: inhibitors | hit rate 0.66% among 230,000 | AID 485360; also: % is scaled to controls: 0 for no effect and ±100 for the full control effect; nearly all actives have a fitted effect of over 60% in size
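First, the protein-peptide complex forms for 30 min at room temperature (L3MBTL1 50 nM, biotinylated H3K9me1 peptide 75 nM). Next, compounds are pin-transferred and incubated 30 min. Finally, AlphaScreen beads are added and read after 30 min.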
BAZ2B inh – inhibitors of human BAZ2B bromodomain; AlphaScreen BAZ2B-H3K14Ac peptide displacement; hit rate 4.4% among 360,000; Potency, µM (series often up to 114 µM), without a hit: at the highest dose activity change, negative = inhibition, hits mostly inhibitors; also: % is scaled to controls: 0 for no effect and ±100 for the full control effect; nearly all actives have a fitted effect of over 60% in size
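BAZ2B (50 nM) with biotin-H3(5-23)K14Ac peptide (50 nM) in PBS pH 7.4, 0.01% Tween-20, preformed 30 min, then compound 30 min at room temperature; top concentration 110uM. AlphaScreen streptavidin donor/nickel chelate acceptor beads (10 ug/mL final), 20 min dark, signal read.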
The depositor's hits bear a star; ? = inconclusive; nt = no result shown; ! = a repeat was not active; [ ] = remark or other dose. Calls follow the shape of the dose curve; as a rule, active = well fitted curve in the direction sought with a large enough effect; inconclusive = small, poorly fitted or top-dose-only effect, or another doubt; inactive = no such curve, though single readings can be large; an effect the other way counts as inactive or inconclusive. Potency is read from the fitted curve at half-maximal effect.

SMILES | HP1b binding inh | G9a block | JMJD2A Tudor inh | Sfp inh | L3MBTL1 block | BAZ2B inh
Cc1cccc(OCCCC(=O)Nc2ccc(S(=O)(=O)Nc3nccs3)cc2)c1C | -20% | 45µM* | ? | 11% | nt | ?
Cc1ccc(Cl)c2sc(N3CCN(C(=O)C4CC4)CC3)nc12 | 18% | -6%[59 µM] | -6% | nt | nt | 0%
CC1CCCCN1c1cc2c(cc1F)c(=O)c(S(=O)(=O)c1ccccc1)cn2Cc1ccccc1 (stereo unspecified) | 49% | 5%[59 µM] | -25% | nt | nt | 6%
COc1ccc(-c2nc(=S)[nH][nH]2)cc1OC | ? | 0.56µM* | 2.8µM* | 56µM* | 10% | 56µM*
COc1ccc(NC(=O)CCS(=O)(=O)c2ccc3nc(C)sc3c2)cc1Cl | 54% | -5%[59 µM] | 1% | nt | nt | -5%
Cc1ccc2cccnc2c1N | -4% | -3% | 22µM* | -9% | -21% | ?
CCOc1cc2nc3c4ccccc4n(C)c3nc2cc1OCC | 73% | -7% | -15% | -8% | 43% | 43%
Cc1[nH]c2ccccc2c1CCN(Cc1cccnc1)C(=S)Nc1cccc(F)c1 | -8% | 50µM* | ? | 10% | nt | nt
CS(=O)(=O)N1N=C(c2ccco2)CC1c1ccccc1Cl (stereo unspecified) | 27% | -39% | -21% | 5% | -6% | -35%
O=C1/C(=C\c2ccco2)SC(=S)N1C1CCS(=O)(=O)C1 (stereo unspecified) | ? | nt | 56µM* | 32µM* | ? | 40µM*
NCCC[C@@H](CC(=O)N[C@@H]1CCNC[C@H]1C(=O)N[C@H](CC(=O)N[C@@H](CCC(=O)O)CC(=O)O)Cc1ccccc1)NC(=O)C[C@H](Cc1c[nH]c2ccccc12)NC(=O)[C@@H]1CCCC[C@H]1N | nt | nt | nt | 4% | nt | nt
CN(C)S(=O)(=O)Oc1ccsc1C(=O)Nc1ccc(Cl)c(Cl)c1 | 73% | ? | 37%[57.1 µM] | -2% | 42% | 10%
COc1cccc(-n2c(=O)[nH]cc(C(=O)Nc3ccc(NC(C)=O)cc3)c2=O)c1 | 42% | 45µM* | -23% | -1% | 5% | -7%
CCSc1ncc(Cl)c(C(=O)Nc2sc(C(C)=O)c(C)c2C(=O)OC)n1 | 3% | -4%[59 µM] | -26% | nt | nt | -14%
CN(C)c1ncc2nc(CCc3ccccc3)c(=O)n(CCC#N)c2n1 | nt | -2%[0.501 µM] | nt | -8% | nt | nt
CCOc1ccc(CCNC(=O)CCCn2nc(C)c3c(C)n(-c4ccccc4)nc3c2=O)cc1 | 51% | nt | -28% | 6% | nt | 1%
CC1(C(=O)NNC(=O)c2cccc([N+](=O)[O-])c2)CC1(Br)Br (stereo unspecified) | 85% | 20µM* | -23% | -3% | nt | -35%
Cc1ccccc1C(=O)NNC(=O)/C=C\C(=O)O | -32% | 4.5µM* | 50µM* | 22µM* | -1% | 0%
O=C(Nc1cc(Cl)ccc1F)c1ccc(-n2cncn2)c([N+](=O)[O-])c1 | 8% | 56µM* | -27% | nt | 0% | -6%
CCNc1nc(C#N)nc(N2CCOCC2)n1 | 25%[57 µM] | nt | -12%[57.1 µM] | nt | nt | nt
CCOC(=O)CNc1ccc2c(c1)OCO2 | -13% | ? | -34% | 20µM* | -25% | ?
CC1=C/C(=N\Nc2ccccc2[N+](=O)[O-])CC(C)(C)C1 | 7.1µM* | 3.5µM* | 7.9µM* | -8% | 14µM* | 2.8µM*
CC1(C)CC(=O)C2=C(C1)OC(N)=C(C#N)C2c1ccoc1 (stereo unspecified) | 57% | 7% | -6% | 7% | 9% | -7%
CNC(=S)N(C1=NCC(c2ccc([N+](=O)[O-])cc2)S1)c1ccccc1 (stereo unspecified) | ? | 35µM* | ? | 0% | nt | ?
Cc1ccc(CNCC(=O)Nc2ccc(N3CCOCC3)cc2)cc1 | 40µM* | nt | 1.4µM* | ? | -5% | 35µM*
SMILES | HP1b binding inh | G9a block | JMJD2A Tudor inh | Sfp inh | L3MBTL1 block | BAZ2B inh
Cc1cc(C)c2c(N)c(C(=O)NCc3ccco3)sc2n1 | 30% | 10µM* | -12% | -9% | -17% | -2%
CCNC(=S)/C(=C(/[O-])c1ccc([N+](=O)[O-])cc1)[n+]1ccccc1 | 4% | nt | -29% | -15% | -2% | -12%
O=C(c1cc(S(=O)(=O)N2CCOCC2)ccc1Cl)N1CCC(Cc2ccccc2)CC1 | 3% | ? | -24% | nt | -9% | -30%
O=S(=O)(c1cccc(Cl)c1)N1CCN(c2nc(-c3ccccc3)nc3ccccc23)CC1 | 26% | nt | -9% | nt | nt | nt
Cc1ccc(NC(=O)[C@@H](CC(C)C)NC(=O)[C@@H]2Cc3ccccc3CN2)cc1 | 49% | ? | -25% | 11% | nt | -19%
C=CCn1c(SCCN)nnc1-c1cccc(S(=O)(=O)N2CCOCC2)c1 | 22% | nt | 14µM* | nt | nt | nt
Cc1cc(C)cc(NC(=O)[C@H](NC(=O)[C@@H]2Cc3ccccc3CN2)c2ccccc2)c1 | 15% | 79µM* | -15% | ? | nt | -26%
CC(C)CCNS(=O)(=O)c1cc2c3c(c1)CCN3C(=O)CC2 | 34% | 23% | -15% | 8% | nt | 2%
Cc1cccc(N2CCN(C(=O)c3cc4cc(F)ccc4[nH]3)CC2)c1C | 11% | -5%[2.33 µM] | -26% | 5% | nt | -23%
CC1CCN(C(=O)c2ncn(Cc3ccccc3)c2C(=O)N2CCC(C)CC2)CC1 | 24% | nt | -17% | nt | 3% | nt
CSCCC(N=C1NS(=O)(=O)c2ccccc21)C(=O)NCCc1ccccc1 (stereo unspecified) | 7% | 6% | -5% | 3% | nt | 4%
COc1ccc(C(=O)Nc2ccc3nc4c(c(Nc5ccccc5OC)c3c2)CCCC4)c(OC)c1 | 11% | ? | -23% | nt | nt | -20%
O=C(Nc1cccc(F)c1)C1CCCN(S(=O)(=O)c2ccccc2)C1 (stereo unspecified) | 34% | -7% | -7% | 4% | nt | -14%
O=C1C2C3C=CC(C3=C(c3ccccc3)c3ccccc3)C2C(=O)N1Cc1ccccc1 (stereo unspecified) | 25% | 40µM* | -18% | 50µM* | nt | -8%
Cc1ccc(C(=O)NNC(=O)CCCN2C(=O)/C(=C/c3ccccc3Cl)SC2=S)cc1 | 3% | 18%[59 µM] | -12% | ? | 4% | -5%
COc1ccc(S(=O)(=O)N/N=C(/C)c2ccncc2)c(OC)c1 | 55% | 25µM* | 2% | 5% | nt | -3%
O=C(NCCO)Nc1ccc2nc(-c3ccco3)c(-c3ccco3)nc2c1 | nt | nt | nt | 18µM* | 0.71µM* | 3.2µM*
Nc1ccc(-n2nncc2-c2ccc(Cl)cc2)cc1 | -4% | 7.1µM* | ? | -10% | nt | -7%
CCC1Oc2ccc(C)cc2N(CC(=O)N(Cc2ccc(C)o2)C2CCCC2)C1=O (stereo unspecified) | 4% | ? | -32% | 18µM* | -7% | 4%
O=C1c2c(O)cc(O)cc2O[C@H](c2ccc(O)c(O)c2)[C@H]1O | 19% | 10µM* | -14% | -2% | nt | ?
Cc1ccc(/C(O)=C2/C(=O)C(=O)N(CCN3CCOCC3)C2c2cccnc2)cc1 (stereo unspecified) | 46% | ? | 89µM* | ? | -1% | 10%

Compound activity (PubChem BioAssay)
